Source: PubChem
ELG1 genotoxic: induces genotoxicity in HEK293T cells with luciferase-tagged ELG1 | Potency, µM (titrated, usually from 46 µM), inactives show at the top dose activity change, positive = activation, most hits filed as activators | HEK293T ELG1-luciferase reporter, luminescence, 16 h | 330,000 compounds, 1.3% hits | AID 504466; further: % of control where 0% means no effect; nearly all actives have a fitted effect of over 60% in size
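Reporter readout depends on ELG1 protein level, which increases with genetic stress. After 16 hr compound exposure at 37 °C, luciferase activity was quantified using ONE-Glo.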
FLuc counter: counter-screen for miR-21 project: firefly luciferase inhibitors or activators | AID 588342 | purified FLuc, Km substrates, luminescence inhibition | Potency, µM (doses to about 57.5 µM), without a hit: top-dose activity change, negative = inhibition, usual class: inhibitors | 360,000 compounds, 6.9% hits | P08659;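 further: plate controls were vehicle for no effect and reference inhibitor for full effect; nearly all actives have a fitted effect of over 55% in size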
Target sequence (P08659 whole entry, looked up): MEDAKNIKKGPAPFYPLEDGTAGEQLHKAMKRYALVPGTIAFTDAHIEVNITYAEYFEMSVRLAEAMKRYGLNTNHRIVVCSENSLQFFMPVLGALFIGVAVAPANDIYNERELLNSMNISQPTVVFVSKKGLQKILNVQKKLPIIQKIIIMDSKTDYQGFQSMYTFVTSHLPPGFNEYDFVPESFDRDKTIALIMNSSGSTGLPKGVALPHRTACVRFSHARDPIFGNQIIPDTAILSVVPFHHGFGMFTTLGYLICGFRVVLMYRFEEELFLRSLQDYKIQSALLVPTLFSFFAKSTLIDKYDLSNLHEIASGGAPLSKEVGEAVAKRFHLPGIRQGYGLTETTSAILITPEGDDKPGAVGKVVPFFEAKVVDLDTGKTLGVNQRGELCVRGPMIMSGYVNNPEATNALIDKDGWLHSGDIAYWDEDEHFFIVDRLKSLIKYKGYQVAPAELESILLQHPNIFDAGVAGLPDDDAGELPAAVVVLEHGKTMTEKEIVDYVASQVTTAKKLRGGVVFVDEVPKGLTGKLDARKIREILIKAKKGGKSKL
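Purified P. pyralis luciferase, 10 nM final, with Km-level 10 uM D-luciferin and 10 uM ATP in 50 mM Tris acetate pH 7.5, 10 mM Mg acetate, 0.01% Tween-20, 0.05% BSA; 6-point qHTS titration about 60 µM downward; luminescence read.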
NPC1 promoter act: activates the NPC1 promoter | Huh7 NPC1 promoter luciferase reporter, 24 h | Potency, µM (titrated, usually from 9.22 µM), inactives show at the highest dose activation, usual class: activators | 320,000 compounds, 2.4% hits; further: % of control where 0% means no effect; nearly all actives have a fitted effect of over 60% in size
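Stably transfected Huh7 (NPC1 promoter→luciferase), 1500 cells/well in Opti-MEM + 10% FBS, 2 h settle, then compound 24 h at 37 °C. Luminescence after 10 min with Amplite reagent.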
Rab9 promoter act: Rab9 promoter activation; Huh7 Rab9 promoter-luciferase reporter, luminescence, 24 h; Potency, µM (doses to about 9.22 µM), for inactives: at the highest dose activation, negative = inhibition, hits mostly activators; 320,000 compounds, 2.8% hits; further: % of control where 0% means no effect; nearly all actives have a fitted effect of over 60% in size
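Luciferase signal after 10 min detection reagent at ambient indicates Rab9 promoter upregulation; stably transfected Huh7 cells were treated 24 h with compound in DMSO at 37 °C, 5% CO2.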
Luc counter: counter-screen: inhibitors of Kinase-Glo firefly luciferase; Q27757; Kinase-Glo luciferase, ATP luminescence, 8 min; Potency, µM (titrated, usually from 38.3 µM), without a hit: top-dose activity change, negative = inhibition, usual class: inhibitors; 200,000 compounds, 0.28% hits; AID 1379; further: on the % scale 0 is the no-effect control and ±100 the full control effect; nearly all actives have a fitted effect of over 60% in size
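Inhibition of Kinase-Glo luciferase light generation was assessed at 10 uM ATP in pH 7.2 imidazole buffer, with luminescence measured after eight minutes at ambient temperature.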
SMN2 splice up: SMN2 splice variant enhancement; AID 1458; Potency, µM (series often up to 46.1 µM), for inactives: at the highest dose activity change, positive = activation, usual class: activators; HEK293 SMN2-luciferase splicing reporter, luminescence, 30-36 h; 210,000 compounds, 2.8% hits; further: % of control where 0% means no effect; nearly all actives have a fitted effect of over 55% in size
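HEK293 cells carry an SMN2 […]–luciferase reporter in which exon 7 inclusion puts luciferase in frame. Cells were plated 10-12 h before compound addition, then incubated 30-36 h at 37C. ONE-Glo luminescence was read; sodium butyrate at 4.5 mM final served as control.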
An asterisk follows results filed as active; ? = inconclusive; / = no result given; ! = a repeat was not active; [ ] = remark or other dose. Most compounds without a hit are left out; they make up all but 7.3% or so of the library. The call rests on the fitted dose curve; in most records, active means well fitted curve in the direction sought with a large enough effect; inconclusive means small, poorly fitted or top-dose-only effect, or another doubt; inactive means no such curve, though single readings can be large; an effect the other way counts as inactive or inconclusive. Potency means the concentration at half of the fitted maximal effect.

SMILES	ELG1 genotoxic	FLuc counter	NPC1 promoter act	Rab9 promoter act	Luc counter	SMN2 splice up
COc1cc(/C=C(\C#N)C(=O)N2CCc3ccccc32)ccc1O	0%	17µM*	-1%	-7%	/	/
Clc1cccc(C2Nc3cccc4cccc(c34)N2)c1	-2%	?	13%	8%	/	/
Cc1cc(/C=N/NC(=O)c2cc3ccccc3o2)c(C)n1C	-6%	21µM*	-2%	-1%	/	/
CCN(CC)c1ccc(CN(C(=O)c2cc(=O)c3ccccc3o2)C2CCS(=O)(=O)C2)cc1 (centres undefined)	/	0%	/	/	/	-6%
CCn1nc(C)c2c(-c3ccccc3)cc(=O)n(C(C)C(=O)NCCC(C)C)c21 (centres undefined)	/	-14%	/	/	/	/
Cc1cccc(C(=O)NN/C=C/C(=O)c2ccccc2)c1	2%	-18%	-4%	-3%	/	/
N#C/C(=C\c1ccc(C(=O)O)cc1)c1ccccn1	-2%	-18%	-1%	-3%	-13%	6%
COc1cc(/C=C/C(C)=O)cc(OC)c1OC	12%	0%	1%	-6%	21%	-5%
Cc1ccc(NC(=O)c2oc3ccc(S(=O)(=O)N4CCC5(CC4)OCCO5)cc3c2C)c(C)c1	/	3%	/	/	/	/
COc1ccccc1Nc1nc(-c2ccc3c(c2)NC(=O)CO3)cs1	-5%	?	-4%	0%	3%	-95%
Cc1ccc(C(=O)O/N=C(\N)c2cccc([N+](=O)[O-])c2)cc1	?	0.19µM*	3.5µM*	3.5µM*	-18%	20%
Cc1c(C(=O)Nc2ccc(N3CCOCC3)cc2)oc2ccccc12	8%	1.9µM*	4µM*	4.5µM*	-5%	29%
CCCCc1nc2cc(C(=O)N3CCCC3)ccc2o1	?	?	?	2.8µM*	/	/
Cc1ccccc1C(=O)O/N=C(\N)c1ccccc1	1.6µM*	0.17µM*	3.5µM*	0.79µM*	/	/
COc1ccc(NC(=O)Nc2cccs2)cc1OC	?	21µM*	18%	20%	-5%	-7%
Cn1c(=O)n(C)c2cc(NS(=O)(=O)c3ccccc3)ccc21	18µM*	3%	-4%	4%	/	/
COc1cccc(-n2nnc(-c3nc(-c4ccccc4F)no3)c2C)c1	/	2.4µM*	/	/	/	/
Cc1c(C(=O)O)c(O)cc2c1C(=O)c1c(O)c([C@H]3O[C@H](CO)[C@@H](O)[C@H](O)[C@H]3O)c(O)c(O)c1C2=O	/	/	/	/	13µM*!	-59%
CC(Oc1ccc(Cl)cc1Cl)c1nc(-c2ccc(NC(=O)c3cccnc3)cc2)no1 (centres undefined)	-20%	1%	0%	2%	2%	-87%
CCN(CC)c1ccc(/C=N/Nc2nc(C)cc(C)n2)cc1	-4%	?	-3%	-18%	/	/
Cc1nc(NC(=O)c2ccco2)sc1-c1csc(Nc2ccc(Cl)cc2)n1	-10%	11µM*	-2%	4%	1%	-27%
O=C(N/N=C/c1ccc(OCc2ccccc2)cc1)c1ccco1	19%	?	?	2.8µM*	/	/
O=C(c1ccc2c(c1)OCCCO2)c1cccs1	?	6.7µM*	1.1µM*	2.2µM*	-6%	13µM*
COc1ccc(Nc2cc(C(=O)NCc3ccco3)c3ccccc3n2)cc1	-2%	2%	0%	-5%	5%	8%
C/C(=N\NC(=O)OC(C)(C)C)c1ccccc1Br	?	21µM*	?	?	-28%	12%
COc1ccc(CCNC(=O)c2ccc3c(c2)N(Cc2ccc(F)cc2)C(=O)c2ccccc2S3(=O)=O)cc1OC	/	1%	/	/	/	?
Cc1cccc(NS(=O)(=O)c2ccc3c(c2)OCC(C(=O)N2CCCC2)O3)c1C (centres undefined)	/	-10%	/	/	/	/
CC(C)c1ccc(C(=O)Nc2cccnc2)cc1	5.2µM*	3.4µM*	1.6µM*	?	/	/
CCN(CC)CCNC(=O)c1cc2c(=O)n(C)c3cc(Cl)ccc3c2s1	/	-3%	/	/	/	11%
